We go through 99 molecules from ChEMBL document CHEMBL3988442, “University of Dundee, Small-Polar-MMV Screening Library” (2021).

Screen size: about 38,000 compounds; about 1,200 (3.2%) showed an effect of 50% or more. The median lay at about -58%. What follows is part of a selection rich in strong results, with near analogues and random picks from the rest.

In the assay the test system is Plasmodium falciparum. The experiment in a line: Calibr Malaria Delayed Death Assay SOP. It counts as functional, organism-based. Further details: scale not given: in the data most compounds retested in dose-response had high values. Conditions: concentration 4.99e-06 (unit not given; other assays of the set use mol/L).
Turning to `O=S(=O)(Cc1ccc(F)cc1)NCCc1nnc2n1CCC2`, the “Percent Effect” value is given as -62.4%.
On to `NC(=O)NCCC(=O)NCc1cccnc1N1CCc2ccccc2C1`, for which the “Percent Effect” value is -76.53%.
Regarding `CCc1ncc(C(=O)N(C)CCc2nc3cc(OC)ccc3[nH]2)cn1`, the “Percent Effect” value is -128%.
As for `CCCn1ncc(CN2C[C@@H]3CCCN3C[C@@H]2Cc2ccccc2)c1C`, the “Percent Effect” value was found to be 62.1%.
In the case of `Cc1ccc(F)c(S(=O)(=O)N2CCCC2c2ccncc2)c1` (centres undefined), the “Percent Effect” value is reported as -74.84%.
To `CCNC(=O)Cc1ccc(-c2cccc3c2CCNC3)cc1` belongs -6.885%.
On to `Cn1cc(CN2CC3(CCN(Cc4ccsc4)C3)C2)cn1`, for which the “Percent Effect” value is reported as -1.772%.
Take `Cn1cc(CN2CCc3ccc(=O)n(Cc4ccncc4)c3CC2)cn1.O=C(O)C(F)(F)F.O=C(O)C(F)(F)F`: the “Percent Effect” value was found to be -100.7%.
Turning to `CC(C)c1nc(N2CCC(N3CCCCCC3)CC2)c2cnn(C)c2n1`, the “Percent Effect” value is 50.67%.
As for `O=C(c1cc(Cl)ccc1OC1CCN(C2CCCC2)CC1)N1CCCO1`, the “Percent Effect” value is on record as 51.12%.
For the molecule `Cc1cc(-n2cccn2)ccc1CN1C[C@@H](CN(C)C)[C@@H](CO)C1`, the “Percent Effect” value came to 52.18%.
Consider `O=C(O)C(F)(F)F.O=C(O)C(F)(F)F.c1cncc(-c2ncnc3c2CCN(Cc2ccsc2)CC3)c1`, for which the “Percent Effect” value is reported as -128.4%.
To `CN1C(=O)C2(CCCN(C(=O)c3ccc(=O)n(C)n3)C2)c2ccccc21` (centres undefined) belongs -36.85%.
To `Fc1ccc(CN2CCC3(CC2)CCN(Cc2nccs2)CC3)cc1.O=C(O)C(F)(F)F.O=C(O)C(F)(F)F` belongs 86.13%; to `COc1ccsc1C(=O)NCCN1CCOCC1`, -115.8%; to `C=C(C)CN1CCN(CCC(=O)Nc2ccccc2C(N)=O)CC1`, 11.76%.
On to `NC(=O)C1CN(Cc2c(O)ccc3oc4c(c23)CCCC4)CCO1` (centres undefined), for which the “Percent Effect” value is listed as -24.38%.
`CC(C)(C)C(=O)NCc1nccn1CCc1ccccc1`: the “Percent Effect” value is recorded as 10.03%.
Regarding `Fc1cccc(CN2CCN(Cc3cscn3)CC2)c1`, the “Percent Effect” value was found to be -54.95%.
The same measure for `O=c1ccc(-c2cccs2)nn1CN1CCc2ccccc2C1`: -135%; for `CCn1c(=O)nc(N)c2c(-c3ccc(OC)cc3)csc21`: -67.94%.
To `O=C1NC(c2ccccc2)=N[C@@]12CC[C@@H]1CN(Cc3ccncc3)C[C@@H]12` belongs 12.66%.
Regarding `C1CC(CO[C@@H]2CC[C@H]3[C@H]2OCCN3CC2CCOCC2)CCO1.O=C(O)C(F)(F)F`, the “Percent Effect” value is -39.09%.
On to `CCCN(CCC)c1ncc(S(=O)(=O)c2ccc(C)cc2)c(N)n1`, for which the “Percent Effect” value was 12.69%.
To `CCC(=O)N1CCC2(C=C(C(=O)N(C)C)c3ccccc32)CC1` belongs -96.59%; to `Fc1ccc(C2CCCCN2Cc2cc(-c3ccccn3)no2)cc1` (centres undefined), -40.19%; to `Fc1cccc(-n2ccc(CN3CCCCC3Cn3cncn3)n2)c1` (centres undefined), -49.02%.
To `CS(=O)(=O)N1CCCC(Cc2cncc(Br)c2)CC1` (centres undefined) belongs -9.475%; to `COc1ccc(C[C@H]2CN(c3nnc(C)s3)CC[C@@H]2OC)cc1.O=C(O)C(F)(F)F`, -18.37%.
For the molecule `CC(C)c1noc(C2CCN(C(=O)c3cccs3)CC2)n1`, the “Percent Effect” value is listed as -59%.
On to `CO[C@@H]1CCN(Cc2ccoc2)[C@@H]2CN(Cc3ccco3)C[C@@H]21.O=C(O)C(F)(F)F.O=C(O)C(F)(F)F`, for which the “Percent Effect” value is 46.48%.
To `CC[C@@]1(O)CCN(c2ncc(Cl)cc2F)C[C@H]1O` belongs -98.16%; to `CCOCC1CN(C(=O)N2CCCC2)Cc2cnn(CC)c21` (centres undefined), -92.45%; to `Cc1cc(CC(=O)NC2CCCN(c3ccccc3Cl)C2=O)n[nH]1` (centres undefined), -141.2%.
To `CCN(CC)C(=O)c1ccc(-n2ncc(C#N)c2N)cc1` belongs -24.17%.
`CC(C)N(C)Cc1cn2c(n1)CN(C(=O)c1ccc[nH]1)CC2`: the “Percent Effect” value is -50.23%.
To `CC(C)Cn1ncc(C(=O)NS(=O)(=O)c2ccccc2)c1C1CC1` belongs -129.8%; to `Cc1cc(CN2CCC(C3CCN(CCc4ccccc4)C3)CC2)[nH]n1` (centres undefined), 35.64%; to `O=C(c1scc2c1OCCO2)N1CCOC(CCc2ccccc2)C1` (centres undefined), 88.31%.
The same measure for `Cc1nc(CN2CCCCC2Cn2cncn2)nc2ccccc12` (centres undefined): -55.02%.
To `Cc1ccc(CN2CCCC3(CCN(Cc4ccoc4)CC3)C2)cc1.O=C(O)C(F)(F)F.O=C(O)C(F)(F)F` belongs 79.2%; to `O=C(O)C1CCN(C(=O)CCn2ccc3cc(Br)ccc32)CC1`, -107.6%; to `CCOc1cccc(COC(=O)c2cc(C)on2)n1`, -20.94%.
For the molecule `CSc1nccn1-c1cccc(C(=O)NCCN2CCS(=O)(=O)CC2)c1`, the “Percent Effect” value was -149.1%.
Turning to `N#Cc1cc(F)c(NCc2ccc(F)cc2)c(F)c1`, the “Percent Effect” value is on record as -56.06%.
To `COc1ccc(C(C)NCc2scnc2C)cc1Cn1cccn1` (centres undefined) belongs -18.73%; to `O=C(O)CCCC(=O)N1CCC(c2noc3cc(F)ccc23)CC1`, -131.6%; to `O=C(C1CC(=O)N(c2n[nH]c3cc(Br)ccc23)C1)N1CCSCC1` (centres undefined), -122.2%.
`CN(C)C1Cc2ccccc2N(S(=O)(=O)c2cccc(C#N)c2)C1` (centres undefined): the “Percent Effect” value was 75.93%.
To `CCn1c(C2CCN(C(=O)c3cc(CC(C)C)no3)CC2)nn(C)c1=O` belongs -42.91%; to `Cn1cc(CN2C[C@H]3CCC[C@@]3(COCC3CC3)C2)cn1.O=C(O)C(F)(F)F`, 51.84%; to `COc1c(C)cnc(CN2CCn3c(nnc3C(C)C)C2)c1C`, -75.36%.
Consider `CCc1cnc(N)nc1NC(C)c1ccc(C)c(C)c1` (centres undefined), for which the “Percent Effect” value was determined as 72.97%.
`O=c1n(Cc2ccccc2F)nc2ncccn12`: the “Percent Effect” value is listed as -19.66%.
As for `Cn1cnc2c1C(COCC1CC1)CN(c1ncccn1)C2.O=C(O)C(F)(F)F.O=C(O)C(F)(F)F` (centres undefined), the “Percent Effect” value is listed as -186%.
To `COc1ccccc1S(=O)(=O)NCC(c1cccn1C)N(C)C` (centres undefined) belongs 10.47%.
To `Cn1cc(N2CCCC(NCc3cccc4c3OCCCO4)C2)cn1` (centres undefined) belongs -37.41%; to `Fc1cccc(N2CCCC3(CN(Cc4cccnc4)CCO3)C2)c1.O=C(O)C(F)(F)F.O=C(O)C(F)(F)F.O=C(O)C(F)(F)F` (centres undefined), 64.23%; to `CCCS(=O)(=O)N1Cc2nccn2CC(Cn2cncn2)C1` (centres undefined), -125.8%.
Turning to `CC(C)Nc1nc(N2CCCC2)nc2c1CN(S(C)(=O)=O)CC2`, the “Percent Effect” value is given as 50.55%.
The same measure for `CN1CCC(C(=O)N2CCCN(c3cccnn3)CC2)C1` (centres undefined): -4.513%; for `CCOc1cccc(CNc2ccccc2OC)c1O`: -50.26%.
Regarding `CCCc1cncnc1N1CCC2(CCC(=O)N(C3CCCC3)C2)CC1`, the “Percent Effect” value is 27.32%.
With `CCC(=O)NCC(CC)Oc1cccc(F)c1` (centres undefined), the “Percent Effect” value is -6.3%.
As for `Cc1nc2cc(NCc3cnn(C)c3)ccc2n1C`, the “Percent Effect” value is reported as -142.2%.
With `Fc1cccnc1N1CCC2(CNCCC2(F)F)C1` (centres undefined), the “Percent Effect” value was 45.04%.
As for `CCOCC1c2c(ncn2C)CCN1C(=O)c1cnc(C)cn1.O=C(O)C(F)(F)F` (centres undefined), the “Percent Effect” value was -51.51%.
The same measure for `Clc1ccc(C2(CNC3=NCCN3)CCCCC2)cc1.I`: 89.77%.
The same measure for `COCC(=O)N1CCC2(CCN(c3cnn(C)c3)C2=O)C1` (centres undefined): -59.68%.
For `O=C(CCn1ccc2ccc(Br)cc21)/N=c1\[nH]nc(C2CCCO2)s1` (centres undefined), the “Percent Effect” value was -91.4%.
For the molecule `Cc1c(C)n(Cc2ccccn2)c2nc3c(c(N)c12)CCCC3`, the “Percent Effect” value is 45.51%.
The same measure for `CN(C)CCN1C[C@@H]2CN(S(=O)(=O)c3ccccc3)C[C@@H]2C1=O.O=C(O)C(F)(F)F`: -103%; for `Cc1csc(CN2CC[C@H]3O[C@H](C(=O)Nc4cccnc4)CC[C@H]32)n1.O=C(O)C(F)(F)F.O=C(O)C(F)(F)F`: -21.13%; for `O=C(O)C(F)(F)F.O=C(c1ccccn1)N1CCC2(CC1)COC(COCC1CCCC1)C2` (centres undefined): -17.9%.
The same measure for `CN(Cc1cc(Cl)cc2cccnc12)CC1CCN(CCO)CC1`: 88.36%; for `COc1cccc2c1ccn2CC(=O)Nc1nc[nH]n1`: -178.4%; for `CC(Nc1cnn(C)c(=O)c1Cl)c1ccc(F)c(F)c1` (centres undefined): -61.95%.
To `N#Cc1cc(Cl)ccc1N1CCN(C(=O)C2CCC2)CC1` belongs -79.7%; to `O=C(O)C(F)(F)F.OCCN1CCC2(CCc3cc(-c4ccoc4)ccc32)CC1`, 60%.
As to `Cc1nc(C(=O)N(C)CC2CC2)nn1-c1ccccc1C(C)C`, the “Percent Effect” value is -82.1%.
Regarding `Cc1ccccc1CCC1CCCN(Cc2nnc(-c3ccco3)o2)C1` (centres undefined), the “Percent Effect” value amounted to -11.7%.
For `Fc1cnc(N2CC[C@@H](N3CCOCC3)[C@@H]2Cc2ccccc2)nc1`, the “Percent Effect” value was -55.08%.
Turning to `COc1ccc(-c2cc(C(=O)Nc3nc[nH]n3)[nH]n2)cc1`, the “Percent Effect” value is recorded as -113.2%.
To `CC(C)(O)CSCCNCc1ccc(Cl)c2cccnc12` belongs 66.02%; to `Cc1ccc(CN2CC[C@H]3CO[C@H](CN(C)C)[C@H]3C2)o1`, -9.526%; to `CC(=O)N(c1ccc(C)cc1)c1nc(CN2CCCCC2C)cs1` (centres undefined), 61.62%.
To `COc1cccc(CNC(C)c2ccc(-n3ccnc3)cc2)c1OC.Cl` (centres undefined) belongs 16.61%; to `CCC(C)N(Cc1ccncc1)Cc1ccc(-n2cccn2)cc1` (centres undefined), -4.562%.
The same measure for `CC(C(=O)N1CCc2sccc2C1)N1CCCN(C2CC2)CC1` (centres undefined): 19.49%; for `Nc1nc2c(c(NC(=O)Nc3cccc(Cl)c3)n1)CCCC2`: -1.173%; for `Cn1ncc2c1CN(Cc1ccccc1F)CC2COCC1CC1.O=C(O)C(F)(F)F.O=C(O)C(F)(F)F` (centres undefined): -47.59%.
Regarding `Cc1ccc(F)cc1CC(=O)N1CC[C@@]2(O)CCNC[C@H]2C1`, the “Percent Effect” value is given as -30.21%.
The same measure for `NC1(C(=O)NCC2CCCN(Cc3ccccc3F)C2)CCCC1` (centres undefined): 85.42%; for `O=c1[nH]nc2c(S(=O)(=O)N3CCOCC3)cccn12`: -183.8%.
As for `Cc1ccc(CN(CCN(C)C)C(=O)Nc2ccc(C)c(C#N)c2)s1`, the “Percent Effect” value is given as 40.03%.
Regarding `CC(C)[C@@H]1CN(C2CCN(Cc3ccccc3)CC2)C[C@H]1NS(C)(=O)=O`, the “Percent Effect” value is reported as 2.556%.
As for `CC1CCc2[nH]c(=O)c(C(=O)N3CCc4ccccc4C3)cc2C1` (centres undefined), the “Percent Effect” value is given as -106.2%.
To `COc1cc(-c2cc(NC3CCCC3)nc3[nH]ccc23)nc(N)n1` belongs 62.87%; to `C=C(C)CN(CC)C(=O)c1cc(F)ccc1N1CCN(C)CC1`, -6.643%.
